Screening results (PubChem BioAssay)
Only some compounds are listed: those with a hit (about 1.2% of all), similar ones and a draw of the others.
MEP2 TOR yeast: modulators of MEP2-GFP levels in yeast, primary screen, S. cerevisiae, multiplex flow cytometry, MLPCN library | S. cerevisiae MEP2-GFP strain, 3 h; 100% = DMSO control level | GFP response vs DMSO, % at 10 µM | 330,000 compounds, 0.51% hits;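 active = GFP response versus DMSO above a set limit, roughly screen mean plus 3 SD, cut at about 180% in these data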;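 also: median GFP fluorescence of the barcode-gated MEP2-GFP cells per well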
LAP4 TOR yeast: modulators of LAP4-GFP expression in yeast, primary screen, S. cerevisiae, multiplex flow cytometry, MLPCN library | 3 h; median GFP as percent of DMSO wells | AID 2023, 2009 | 320,000 compounds, 0.34% hits | GFP response vs DMSO, % at 10 µM;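 active = GFP response vs DMSO above a set limit, about the screen mean plus 3 SD, cut at about 150% in these data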
DSG3 Ab inh: inhibitors of pemphigus antibody binding to DSG3, primary screen, biochemical, bead-based, flow cytometry, scFv-GFP | Desmoglein-3 (Homo sapiens), P32926 | DSG3-coupled beads, scFv-anti-DSG3-GFP binding; stronger effect = lower value | binding (percent of control), % at 10 µM | 310,000 compounds, 0.48% hits | AID 588358, 2011;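 active = binding more than 3 SD below its plate's average and above zero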
Target sequence (P32926 whole entry, looked up): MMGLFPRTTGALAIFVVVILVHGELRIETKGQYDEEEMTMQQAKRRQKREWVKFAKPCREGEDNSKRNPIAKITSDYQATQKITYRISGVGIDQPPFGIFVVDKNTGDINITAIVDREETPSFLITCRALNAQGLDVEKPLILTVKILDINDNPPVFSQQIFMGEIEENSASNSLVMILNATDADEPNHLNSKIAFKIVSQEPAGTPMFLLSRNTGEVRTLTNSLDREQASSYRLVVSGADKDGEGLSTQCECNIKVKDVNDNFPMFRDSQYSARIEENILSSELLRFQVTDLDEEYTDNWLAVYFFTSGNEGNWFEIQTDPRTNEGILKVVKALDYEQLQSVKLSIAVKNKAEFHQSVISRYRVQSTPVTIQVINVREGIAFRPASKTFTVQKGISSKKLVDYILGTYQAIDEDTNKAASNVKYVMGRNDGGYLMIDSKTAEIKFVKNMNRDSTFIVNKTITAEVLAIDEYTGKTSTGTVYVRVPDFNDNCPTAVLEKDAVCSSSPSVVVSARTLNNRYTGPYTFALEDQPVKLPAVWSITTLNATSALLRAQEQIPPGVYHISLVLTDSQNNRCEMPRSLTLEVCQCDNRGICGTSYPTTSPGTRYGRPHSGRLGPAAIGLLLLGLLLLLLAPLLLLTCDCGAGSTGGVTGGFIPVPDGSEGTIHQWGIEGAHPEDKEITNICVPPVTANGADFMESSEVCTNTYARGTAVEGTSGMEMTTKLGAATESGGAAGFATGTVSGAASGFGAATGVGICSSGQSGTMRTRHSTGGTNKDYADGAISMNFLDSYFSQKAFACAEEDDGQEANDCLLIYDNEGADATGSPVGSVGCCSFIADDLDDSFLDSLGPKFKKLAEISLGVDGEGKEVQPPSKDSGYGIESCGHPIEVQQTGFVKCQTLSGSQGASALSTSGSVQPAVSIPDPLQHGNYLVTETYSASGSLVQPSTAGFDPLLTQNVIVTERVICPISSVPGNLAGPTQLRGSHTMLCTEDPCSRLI
RPL19A-GFP yeast: RPL19A-GFP expression modulators in yeast, primary screen, cell-based, S. cerevisiae, multiplex flow cytometry, MLPCN; S. cerevisiae RPL19A-GFP strain, 3 h; stronger effect = lower value; percent response vs DMSO, % at 10 µM; 330,000 compounds, 0.3% hits;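 active = percent response vs DMSO below 50%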;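 also: median channel GFP fluorescence of the barcoded RPL19A-GFP strain; lower means less RPL19A-GFP as with rapamycin TOR inhibition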
CIT2 TOR yeast: modulators of CIT2-GFP expression in yeast, primary screen, S. cerevisiae, GFP fusion, multiplex flow cytometry, MLPCN library; S. cerevisiae CIT2-GFP strain, 3 h; 100 means same as DMSO wells; GFP response vs DMSO, % at 10 µM; 320,000 compounds, 0.065% hits; AID 2029, 2009;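 active = GFP response relative to DMSO above a set limit, near the screen mean plus 3 SD, cut at about 150% in these data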;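 also: ratio of well median GFP fluorescence to mean of DMSO wells on the plate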
AGP1 TOR yeast: modulators of AGP1-GFP expression in yeast TOR pathway, primary screen, cell-based, multiplex flow cytometry, S. cerevisiae, MLPCN library. 3 h; GFP as percent of DMSO wells. GFP response vs DMSO, % at 10 µM. 320,000 compounds, 0.02% hits;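 active = GFP response relative to DMSO above a set limit, near screen average plus 3 SD, cut at about 150% in these data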;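 also: median GFP channel fluorescence of the gated AGP1 strain per well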
LAP4-GFP pick2: LAP4-GFP expression modulators in yeast, confirmation, cell-based, second cherry pick, flow cytometry | GFP response vs DMSO, % at 10 µM | 590 compounds, 20% hits | S. cerevisiae LAP4-GFP strain, 3 h | AID 2621, 2010 | shares compounds with LAP4 TOR yeast;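 active = GFP signal as percent of the solvent control above about 150%, meaning raised reporter expression, limit read from the data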
MEP2 cherry2: modulators of MEP2-GFP levels in yeast, confirmation, S. cerevisiae, flow cytometry GFP, second cherry picks. shares compounds with LAP4 TOR yeast. S. cerevisiae MEP2-GFP strain, 3 h. GFP response vs DMSO, % at 10 µM. 590 compounds, 10% hits. AID 2622, 2010;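 active = GFP signal above 150% of the solvent control wells, that is a rise of more than half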;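 also: median channel GFP fluorescence of all gated yeast cells per well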
RPL19A GFP CP2: RPL19A-GFP modulators in TOR pathway yeast, confirmation, cell-based, S. cerevisiae, flow cytometry, second cherry pick. shares compounds with LAP4 TOR yeast. S. cerevisiae RPL19A-GFP strain, 3 h; stronger effect = lower value; 100% means same as DMSO wells. GFP response vs DMSO, % at 10 µM. 590 compounds, 3% hits;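 active = under 65% GFP response relative to DMSO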;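 also: median GFP channel fluorescence per well over the all cells gate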
CIT2-GFP pick2: modulators of CIT2-GFP expression in yeast, confirmation, flow cytometry, second cherry pick, single plex | AID 2624, 2010 | S. cerevisiae CIT2-GFP strain, 3 h; DMSO control wells read 100% | 590 compounds, 8% hits | shares compounds with LAP4 TOR yeast | GFP response vs DMSO, % at 10 µM;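 active = GFP response vs DMSO above about 150%, limit read from the data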;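 also: median green fluorescence per well over all gated yeast cells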
AGP1-GFP pick2: AGP1-GFP expression modulators, hit retest, confirmation, cell-based, flow cytometry, S. cerevisiae, cherry pick set 2 | shares compounds with LAP4 TOR yeast | S. cerevisiae AGP1-GFP strain, 3 h | percent response vs DMSO, % at 10 µM | 590 tested, under 10 active | AID 2643, 2010;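 active = over 150 percent of DMSO response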;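 also: median GFP channel fluorescence over all cells without mother daughter split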
s288c autofluor: compound autofluorescence in yeast s288c, dose response, artefact control for yeast TOR pathway GFP screen, s288c strain | shares compounds with LAP4 TOR yeast | S. cerevisiae s288c, 520 nm autofluorescence, flow cytometry, 3 h; stronger effect = higher value; zero means same as solvent-only cells | fluorescence change (kMESF span) at 33 µM | 610 tested, under 10 active;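 active = fluorescence span over the dose series, or activity score, above about 33, limit read from the data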
Yeast autofl DR: autofluorescence of compounds in yeast s288c, dose response, artefact control for yeast TOR pathway GFP screen, primary hits, KU SAR, s288c parental. 110 tested, under 10 active. S. cerevisiae s288c parental, compound autofluorescence, flow cytometry, 3 h. shares compounds with LAP4 TOR yeast. AID 488829, 2010. fluorescence change (span) at 33 µM;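 active = fluorescence change span, or the activity score built from it, above 25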
TORC1 bypass gr: wild-type yeast growth inhibition sparing TORC1 bypass cells, mechanism study for yeast TOR pathway GFP screen, BY4741 wild type, TORC1 bypass strain | shares compounds with LAP4 TOR yeast | S. cerevisiae BY4741 spot growth rating, 48-72 h; stronger effect = lower value | growth rating (0-3) at 30 µM | 120 tested, under 10 active | AID 504456, 2011;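 active = growth rating at most 1 for wild type yeast while the TORC1 bypass strain still grows fully, rated 3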
Large screens that a line does not name were inactive (follow-up assays come after a bar, where shown).

C[C@H](NC(=O)c1nc[nH]c1C(=O)NC1CCNCC1)C(=O)OCc1ccccc1	none (no result: DSG3 Ab inh)
CNc1nc(N)c([N+](=O)[O-])c(NCc2ccco2)n1	none (no result: MEP2 TOR yeast, LAP4 TOR yeast, DSG3 Ab inh, RPL19A-GFP yeast, CIT2 TOR yeast, AGP1 TOR yeast) | Yeast autofl DR inactive | TORC1 bypass gr inactive
COc1cccc(CN2CCNC(=O)C2CC(=O)N(C)C2CCOCC2)c1 (configuration not stated)	none
Cc1cc(Br)c2c(c1)/C(=C/C(=O)c1cccs1)C(=O)N2	none (no result: CIT2 TOR yeast) | s288c autofluor inactive
CCCc1cc(=O)[nH]c(SCC(=O)N2CCN(S(=O)(=O)c3ccccc3)CC2)n1	none
O=C(O)c1ccc2c(c1)OCCOCCOCCOCCOCCO2	none
Cc1ccccc1N1C(=O)C(Cl)=C(N2CCN(c3ccccc3)CC2)C1=O	none (no result: DSG3 Ab inh, AGP1 TOR yeast) | s288c autofluor inactive
CCCCCCc1nc2nc(Cl)c(Cl)nc2[nH]1	none (no result: MEP2 TOR yeast, LAP4 TOR yeast, RPL19A-GFP yeast, CIT2 TOR yeast, AGP1 TOR yeast)
C=CCN1CCN(C(=O)c2ccc3c(c2)OCO3)CC1	DSG3 Ab inh inconclusive, CIT2 TOR yeast 157 | LAP4-GFP pick2 inactive | MEP2 cherry2 inactive | RPL19A GFP CP2 inactive | CIT2-GFP pick2 inactive | AGP1-GFP pick2 inactive
Cc1cccc(Nc2nc(N)c([N+](=O)[O-])c(NCc3ccco3)n2)c1	none
COc1ccc(NC(=O)/C(Cl)=C(/Cl)S(=O)Cc2ccccc2)cn1 (configuration not stated)	LAP4 TOR yeast 288 | s288c autofluor inactive
Cc1cc(O)ccc1C1(c2ccc(O)cc2C)OC(=O)c2ccccc21	none
O=C(OCn1ncc(Br)c(Br)c1=O)c1c(F)cccc1F	LAP4 TOR yeast 227 (no result: DSG3 Ab inh) | s288c autofluor inactive | Yeast autofl DR inactive | TORC1 bypass gr inactive
CCc1nc2ccccc2c(=O)n1NC(=O)c1c(O)c2ccccc2n(CC)c1=O	none | LAP4-GFP pick2 inactive | MEP2 cherry2 224 | RPL19A GFP CP2 42 | CIT2-GFP pick2 168 | AGP1-GFP pick2 inactive | s288c autofluor inactive
CCC(=O)Nc1ccc(C(=O)CN2C(=O)NC3(CCCCCC3)C2=O)cc1	none
CSc1nnc2c3cc(F)ccc3n(C)c2n1	none | LAP4-GFP pick2 inactive | MEP2 cherry2 inactive | RPL19A GFP CP2 57 | CIT2-GFP pick2 inactive | AGP1-GFP pick2 inactive | s288c autofluor inactive | Yeast autofl DR inactive | TORC1 bypass gr inactive
Cc1cc(C(=O)Nc2nc(-c3ccccn3)cs2)ccc1[N+](=O)[O-]	LAP4 TOR yeast 160 | s288c autofluor inactive | Yeast autofl DR inactive | TORC1 bypass gr inactive
CC(Oc1ccc(Br)cc1)C(=O)Nc1nc(-c2ccccn2)cs1 (configuration not stated)	LAP4 TOR yeast 168 (no result: DSG3 Ab inh) | s288c autofluor inactive | Yeast autofl DR inactive | TORC1 bypass gr inactive
N#C/C(N=Nc1ccccc1O)=N\Nc1ccccc1O	LAP4 TOR yeast 183 | LAP4-GFP pick2 inactive | MEP2 cherry2 inactive | RPL19A GFP CP2 inactive | CIT2-GFP pick2 inactive | AGP1-GFP pick2 inactive
CCCCN(C)C1=CC2=CC(=C(C#N)C#N)CCC2CC1 (configuration not stated)	MEP2 TOR yeast 335, LAP4 TOR yeast 190, CIT2 TOR yeast 207 | LAP4-GFP pick2 489 | MEP2 cherry2 821 | RPL19A GFP CP2 inactive | CIT2-GFP pick2 619 | AGP1-GFP pick2 inactive
CCCS(=O)(=O)c1nnnn1-c1cccc(OC)c1	LAP4 TOR yeast 204 | s288c autofluor inactive
